Experimental data as given in PubChem BioAssay.
For part of these data: Measured potencies and affinities stand elsewhere. Records with an inconclusive call do not appear. The source made the active and inactive calls.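 How the source made its calls, unless noted: active means fitted dose curve reaches 40% lysis signal rise at or below the highest valid concentration tested for that sample; inconclusive means flat fit between 30% and 70%, or poor curve fit; inactive means signal falls, stays flat within 30%, or no crossing.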

Key:
[1] = binders of probe aFSTL3 on microarray, primary screen, stem cell growth factor project, biochemical, small-molecule microarray, fluorescence 635/667 (AID 1064); conditions: higher = more signal;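 further: measures binding of the biotinylated anti-FSTL3 antibody to printed compounds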
[2] = binders from COS7 lysate, DM2A8 probe, primary screen, torsin A project, cell lysate, small-molecule microarray, fluorescence 635/667 (AID 1065); conditions: higher = more signal, COS7 lysate expressing mutant human TOR1A
[3] = binders of probe aFGF2 on microarray, primary screen, stem cell growth factor project, biochemical, small-molecule microarray, fluorescence 635/667 (AID 1067); conditions: higher = more signal;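 further: measures binding of biotinylated aFGF2 protein to printed compounds on slides; z-score merges feature fluorescence and signal-to-noise across triplicate slides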
[4] = binders of probe aFGF10 on microarray, primary screen, stem cell growth factor project, biochemical, small-molecule microarray, fluorescence 635/667 (AID 1071); conditions: higher = more signal;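 further: score merges 667 nm spot intensity and signal to noise from triplicate slides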
[5] = target: Neurogenic locus notch homolog protein 2 (Homo sapiens) (UniProt Q04721); experiment: Notch2 binders on small-molecule microarrays, primary screen, biochemical, small-molecule microarray, 635 nm fluorescence, stem cell growth factors (AID 1073); conditions: Notch2 binding, higher = more signal
Neurogenic locus notch homolog protein 2 (Homo sapiens), sequence (Q04721 whole entry, looked up, canonical isoform): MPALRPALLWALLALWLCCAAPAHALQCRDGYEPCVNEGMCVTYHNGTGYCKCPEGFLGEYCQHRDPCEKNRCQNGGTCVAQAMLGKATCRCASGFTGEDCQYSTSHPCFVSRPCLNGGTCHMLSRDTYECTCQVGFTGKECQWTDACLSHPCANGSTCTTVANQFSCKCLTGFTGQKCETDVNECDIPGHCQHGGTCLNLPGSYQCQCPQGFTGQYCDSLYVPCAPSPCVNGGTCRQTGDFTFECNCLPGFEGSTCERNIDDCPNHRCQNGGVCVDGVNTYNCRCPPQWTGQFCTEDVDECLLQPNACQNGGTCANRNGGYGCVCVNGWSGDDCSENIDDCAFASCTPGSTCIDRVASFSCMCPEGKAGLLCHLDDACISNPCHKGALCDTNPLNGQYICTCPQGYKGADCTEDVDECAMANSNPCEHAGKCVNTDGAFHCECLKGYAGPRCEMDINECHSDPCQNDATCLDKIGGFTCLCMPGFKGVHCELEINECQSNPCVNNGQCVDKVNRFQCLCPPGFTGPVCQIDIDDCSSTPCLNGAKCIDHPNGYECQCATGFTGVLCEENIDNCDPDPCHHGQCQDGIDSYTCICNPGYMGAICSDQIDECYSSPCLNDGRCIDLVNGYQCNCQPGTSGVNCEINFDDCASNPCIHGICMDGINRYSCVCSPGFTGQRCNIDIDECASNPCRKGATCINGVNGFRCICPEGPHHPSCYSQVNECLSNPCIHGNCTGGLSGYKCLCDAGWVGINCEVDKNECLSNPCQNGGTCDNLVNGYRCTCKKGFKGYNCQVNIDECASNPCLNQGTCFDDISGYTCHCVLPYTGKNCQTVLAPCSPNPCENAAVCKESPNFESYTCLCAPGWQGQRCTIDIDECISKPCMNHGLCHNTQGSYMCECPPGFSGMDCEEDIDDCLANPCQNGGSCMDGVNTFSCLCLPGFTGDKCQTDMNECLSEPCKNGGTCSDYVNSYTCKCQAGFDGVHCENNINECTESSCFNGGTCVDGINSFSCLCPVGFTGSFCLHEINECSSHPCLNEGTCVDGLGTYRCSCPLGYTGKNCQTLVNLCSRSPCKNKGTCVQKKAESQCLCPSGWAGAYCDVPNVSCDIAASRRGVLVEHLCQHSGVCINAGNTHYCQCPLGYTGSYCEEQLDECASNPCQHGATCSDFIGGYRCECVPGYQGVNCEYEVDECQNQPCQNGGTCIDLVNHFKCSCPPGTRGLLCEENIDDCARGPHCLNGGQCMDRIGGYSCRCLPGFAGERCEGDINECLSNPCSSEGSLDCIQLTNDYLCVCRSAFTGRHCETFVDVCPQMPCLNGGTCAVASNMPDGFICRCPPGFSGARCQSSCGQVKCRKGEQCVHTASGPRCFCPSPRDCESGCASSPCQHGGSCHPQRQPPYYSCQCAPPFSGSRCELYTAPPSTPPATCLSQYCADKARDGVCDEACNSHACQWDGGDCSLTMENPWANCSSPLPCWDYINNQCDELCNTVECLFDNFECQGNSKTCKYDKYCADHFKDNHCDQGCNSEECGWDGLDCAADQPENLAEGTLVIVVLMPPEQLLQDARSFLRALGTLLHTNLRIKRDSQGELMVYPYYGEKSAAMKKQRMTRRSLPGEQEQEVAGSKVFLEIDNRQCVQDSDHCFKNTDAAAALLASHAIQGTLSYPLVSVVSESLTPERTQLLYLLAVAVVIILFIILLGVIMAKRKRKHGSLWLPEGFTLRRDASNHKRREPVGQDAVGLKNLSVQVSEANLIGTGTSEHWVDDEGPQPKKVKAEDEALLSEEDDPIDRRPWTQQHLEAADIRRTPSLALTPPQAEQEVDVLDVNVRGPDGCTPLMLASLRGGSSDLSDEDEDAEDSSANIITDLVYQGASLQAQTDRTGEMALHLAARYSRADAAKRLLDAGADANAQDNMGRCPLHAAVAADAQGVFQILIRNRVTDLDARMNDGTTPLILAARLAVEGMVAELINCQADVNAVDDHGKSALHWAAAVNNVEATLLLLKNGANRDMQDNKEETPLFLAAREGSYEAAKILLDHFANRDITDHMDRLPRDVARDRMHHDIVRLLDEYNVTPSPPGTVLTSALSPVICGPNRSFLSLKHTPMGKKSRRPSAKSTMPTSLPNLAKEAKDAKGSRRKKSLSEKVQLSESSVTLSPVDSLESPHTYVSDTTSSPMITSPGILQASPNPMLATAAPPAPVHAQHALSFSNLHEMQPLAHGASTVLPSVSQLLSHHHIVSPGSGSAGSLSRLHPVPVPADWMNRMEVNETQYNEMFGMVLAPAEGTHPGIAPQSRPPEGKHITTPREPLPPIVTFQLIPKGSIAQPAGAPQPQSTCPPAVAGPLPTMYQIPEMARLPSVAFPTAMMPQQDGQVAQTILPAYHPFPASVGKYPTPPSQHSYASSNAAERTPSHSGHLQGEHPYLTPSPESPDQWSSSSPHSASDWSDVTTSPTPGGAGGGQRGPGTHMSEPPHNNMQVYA

[6] = target: Pro-neuregulin-1, membrane-bound isoform (Homo sapiens) (UniProt Q02297); experiment: NRG1 binders on small-molecule microarrays, primary screen, psychiatric disease protein project, biochemical, small-molecule microarray, fluorescence 635/667 (AID 1075); conditions: NRG1 binding, 635 nm fluorescence, higher = more signal;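 further: score combines 667 nm spot fluorescence with signal to noise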
Pro-neuregulin-1, membrane-bound isoform (Homo sapiens), sequence (Q02297 whole entry, looked up, the tested form may be a part, canonical isoform): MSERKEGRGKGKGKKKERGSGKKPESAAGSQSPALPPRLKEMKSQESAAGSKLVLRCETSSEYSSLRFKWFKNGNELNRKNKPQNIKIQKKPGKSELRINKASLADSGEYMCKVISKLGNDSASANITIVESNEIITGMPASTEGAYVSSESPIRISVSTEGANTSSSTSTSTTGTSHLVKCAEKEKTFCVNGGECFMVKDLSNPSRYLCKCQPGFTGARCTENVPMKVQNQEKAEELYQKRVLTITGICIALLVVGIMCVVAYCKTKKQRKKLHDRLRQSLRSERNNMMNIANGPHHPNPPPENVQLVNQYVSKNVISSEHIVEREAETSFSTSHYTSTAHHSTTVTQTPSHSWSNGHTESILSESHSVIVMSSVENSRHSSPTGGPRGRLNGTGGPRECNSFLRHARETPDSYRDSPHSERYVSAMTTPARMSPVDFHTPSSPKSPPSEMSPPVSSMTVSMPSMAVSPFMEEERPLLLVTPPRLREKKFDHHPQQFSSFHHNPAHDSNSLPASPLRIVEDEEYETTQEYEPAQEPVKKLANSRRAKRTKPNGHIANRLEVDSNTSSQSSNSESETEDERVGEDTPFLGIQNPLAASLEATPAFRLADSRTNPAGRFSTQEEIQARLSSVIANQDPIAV

[7] = system: Neuregulin-1 EGF-like domain; experiment: binders of neuregulin-1 EGF-like domain, primary screen, biochemical, small-molecule microarray, 635 nm fluorescence (AID 1081); conditions: small-molecule microarray binding, higher = more signal;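 further: binding of the protein to compounds printed on small-molecule microarray slides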
[8] = FRG1 promoter luciferase signal modulators, primary screen, FRG1 inhibition for FSHD, cell-based, C2C12 myotubes, firefly/Renilla luciferase, luminescence (AID 1084); conditions: higher = more signal, called active from +8 up or from −8 down
[9] = binders of probe aFST on microarray, primary screen, stem cell growth factor project, biochemical, small-molecule microarray, fluorescence 635/667 (AID 1086); conditions: higher = more signal;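 further: score merges 667 nm fluorescence with signal-to-noise of each printed compound spot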
[10] = binders of probe aHhip on microarray, primary screen, stem cell growth factor project, biochemical, small-molecule microarray, fluorescence 635/667 (AID 1087); conditions: higher = more signal;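 further: score merges spot fluorescence at 667nm with spot signal to noise ratio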
[11] = system: PRMT1 (protein arginine N-methyltransferase 1); experiment: PRMT1 binders on small-molecule microarrays, primary screen, biochemical, small-molecule microarray, 635 nm fluorescence (AID 1088); conditions: small-molecule microarray binding, higher = more signal;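 further: binding of Prmt1 protein to compounds spotted on small-molecule microarray slides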
[12] = yeast growth modulation, basal conditions, primary screen, YJM789 clinical isolate, OD600, 24 h (AID 1089);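 further: growth of clinical yeast isolate S. cerevisiae YJM 789 seeded 1000 cells per well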; conditions: S. cerevisiae YJM789 growth, higher = more signal, called active from +8 up or from −8 down
[13] = fission yeast growth modulation, primary screen, strain 972, OD600, 24 h, no modulator (AID 1090);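 further: basal condition with compound alone and no growth modifier present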; conditions: S. pombe 972 growth, higher = more signal, called active from +8 up or from −8 down
[14] = S. cerevisiae growth modulation with rapamycin, primary screen, strain BY4716, OD600, 96 h (AID 1091); conditions: higher = more signal, called active from +8 up or from −8 down
[15] = target: Torsin-1A-interacting protein 2 (Homo sapiens) (UniProt Q8NFQ8); experiment: LULL1 binders on small-molecule microarray, primary screen, cell lysate, human LULL1 lysate, 635/667 nm fluorescence (AID 1092); conditions: hLULL1 lysate binding, 635 nm fluorescence, higher = more signal;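 further: probe is lysate of COS7 cells overexpressing human LULL1; score merges per-feature 667 nm fluorescence with signal-to-noise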
Torsin-1A-interacting protein 2 (Homo sapiens), sequence (Q8NFQ8 whole entry, looked up): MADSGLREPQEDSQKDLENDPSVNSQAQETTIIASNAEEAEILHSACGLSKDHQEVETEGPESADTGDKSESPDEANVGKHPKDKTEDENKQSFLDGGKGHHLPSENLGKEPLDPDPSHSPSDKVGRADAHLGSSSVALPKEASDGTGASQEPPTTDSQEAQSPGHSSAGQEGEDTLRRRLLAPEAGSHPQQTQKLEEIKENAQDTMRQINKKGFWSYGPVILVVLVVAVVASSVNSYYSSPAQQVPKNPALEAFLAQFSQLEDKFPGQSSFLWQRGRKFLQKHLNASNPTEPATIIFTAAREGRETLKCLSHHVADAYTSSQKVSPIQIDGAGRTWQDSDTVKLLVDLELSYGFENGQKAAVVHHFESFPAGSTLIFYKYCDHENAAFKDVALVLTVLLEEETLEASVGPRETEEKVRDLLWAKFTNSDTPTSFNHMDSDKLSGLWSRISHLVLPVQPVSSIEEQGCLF

[16] = E. coli growth modulation, two-sided OD650, primary screen, E. coli filamentation project, strain DRC41, 24 h (AID 1093); conditions: OD650, 24 h, higher = more signal, called active from +8 up or from −8 down;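 further: MC1000 strain lacking acrAB efflux and sulA so SOS filamentation is blocked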
[17] = Cryptococcus neoformans growth inhibition, dose response, Alamar Blue, cherry-picks (AID 686998;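 active means falling signal with fitted half-maximal potency no higher than twice the top valid tested dose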)
[18] = inducers of Cryptococcus neoformans cell lysis, dose response, AK release luminescence, cherry-picks (AID 687000);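 further: luminescent detection of adenylate kinase leaking from lysed yeast; 0% = median neutral control signal and 100% = double that signal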
[19] = HepG2 cell cytotoxicity, dose response, cytotoxicity control, cherry-picks, set 2 (AID 687002;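 active means a dose-response fit showing signal loss, with half-maximal concentration no higher than twice the top tested dose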)

Compound	composite z-score [1]	composite z-score [2]	composite z-score [3]	composite z-score [4]	composite z-score [5]	composite z-score [6]	composite z-score [7]	z-score [8]	composite z-score [9]	composite z-score [10]	composite z-score [11]	z-score [12]	z-score [13]	z-score [14]	composite z-score [15]	z-score [16]	outcome [17]	outcome [18]	outcome [19]
C=CC[C@]1(C(=O)N2CCCCC2)COC(c2ccc(OCCCO)cc2)=N1	0.892	0.586	-0.153	-1.44	-1.58	1.05	0.796	-2.05 (inactive)	-0.329	-0.251	0.517	-0.485 (inactive)	-5.08 (inactive)	-2.75 (inactive)	2.43	1.16 (inactive)	–	–	–
O=C(O)[C@H]1C[C@H]2C(=O)N[C@@H](Cc3ccccc3)C(=O)N2[C@H]1c1ccc(O)cc1	1.01	0.419	-0.0943	-0.769	-1.42	0.511	1.24	1.02 (inactive)	0.16	-0.136	1.32	-0.261 (inactive)	-0.784 (inactive)	-0.322 (inactive)	2.54	0.906 (inactive)	–	–	–
O=C1O[C@H](c2ccccc2)[C@H](c2ccccc2)N2[C@H]1[C@@H](C(=O)Nc1nc3ccccc3s1)[C@]1(C(=O)Nc3ccc(C#CCCO)cc31)[C@H]2c1ccccc1OCCO	-0.246	1.25	-0.038	0.502	1.35	1.69	1.06	-1.51 (inactive)	0.599	0.0757	1.47	0.764 (inactive)	-1.98 (inactive)	2.62 (inactive)	2.85	2.96 (inactive)	–	–	–
C=CCC(OC(C)=O)[C@@H]1[C@@H](N(Cc2cccc3ccccc23)C(=O)Cc2ccc(OC)cc2)c2cc(OCCCO)ccc2N1C(=O)Cc1ccc(OC)cc1 (stereo not given in full)	0.163	0.045	-0.0396	-0.236	-0.111	-0.0173	-0.832	-0.781 (inactive)	-0.0127	-0.113	-0.59	0.395 (inactive)	-1.38 (inactive)	-0.275 (inactive)	0.0872	2.21 (inactive)	–	–	–
C=CCNC(=O)[C@H]1[C@@H]2C(=O)O[C@@H](c3ccccc3)[C@@H](c3ccccc3)N2[C@@H](c2ccccc2OCCO)[C@]12C(=O)N(C(=O)OCCOC)c1ccc(C#CCCO)cc12	1.61	1.31	0.0603	0.853	0.83	0.79	1.11	-4.05 (inactive)	1.24	0.511	1.43	0.827 (inactive)	-3.06 (inactive)	3.43 (inactive)	1.36	1.68 (inactive)	–	–	–
C=C(/C(=C/C[C@H](OC(=O)c1ccncc1)c1cccc(OCCO)c1)c1cc(C(=O)OC)ccc1OC)C(C)C	-0.0743	1.66	-0.113	0.382	0.191	-0.389	0.73	-1.23 (inactive)	-0.179	-0.0631	1.26	0.195 (inactive)	-0.382 (inactive)	0.947 (inactive)	1.23	1.22 (inactive)	–	–	–
CCOC(=O)C[C@H]1[C@H](OC(=O)Cc2ccc3c(c2)OCO3)[C@@H](NC(=O)c2ccc3ccccc3c2)c2cc(OCCCO)ccc2N1C(=O)c1ccc2ccccc2n1	-0.123	0.243	-0.161	0.319	0.429	0.799	0.8	-3.68 (inactive)	0.233	-0.132	0.144	-3.45 (inactive)	-3.3 (inactive)	-2.38 (inactive)	1.44	0.135 (inactive)	–	–	–
O=C1CCC(C(=O)Nc2cccc(C(F)(F)F)c2)N1 (stereo not given)	–	–	–	–	–	–	–	–	–	–	–	–	–	–	–	–	inactive	inactive	inactive
CO[C@H]1O[C@H](CO)[C@@H](OC(=O)Nc2ccccc2)[C@H](OC(=O)Nc2ccc3c(c2)OCO3)[C@H]1OC(=O)Nc1ccc2c(c1)OCO2	0.381	0.45	0.128	0.7	1.29	1.61	1.23	4.5 (inactive)	0.29	-0.175	1.56	0.648 (inactive)	0.494 (inactive)	2.28 (inactive)	2.8	2.75 (inactive)	–	–	–
[N-]=[N+]=NCc1ccccc1C[C@]1(C(=O)NCc2ccccc2)N=C(c2ccc(OCCCO)cc2)O[C@H]1c1ccccc1	1.45	1.21	0.135	0.17	1.15	0.994	0.97	-2.74 (inactive)	0.407	-0.224	0.544	2.2 (inactive)	2.85 (inactive)	35.5 (active)	2.47	1.85 (inactive)	–	–	–
C[C@H]1CN([C@@H](C)CO)S(=O)(=O)c2ccc(C#Cc3ccccn3)cc2O[C@@H]1CN(C)Cc1ccccc1	–	–	–	–	–	–	–	–	–	–	–	–	–	–	–	–	inactive	inactive	inactive
